Reference: PubChem BioAssay (NCATS)
“And” between values parts separate entries of the source, which are not always exact repeats. Equal values may be shown once. Inconclusive results are not listed. The source made the active and inactive calls. Unless noted, calls follow the shape of the dose curve; as a rule, active = well fitted curve in the direction sought with a large enough effect; inconclusive = small, poorly fitted or top-dose-only effect, or another doubt; inactive = no such curve, though single readings can be large; an effect the other way counts as inactive or inconclusive.

Key:
[1] = Primary fluorescence-based thiol-reactive (MSTI) qHTS assay for identification of artifact compounds. (AID 1845221);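 also: thiol-reactive compounds lower the probe fluorescence signal; nearly all actives have a fitted effect of over 65% in size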
In short: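 MSTI probe at 4 uM final in 2% DMSO/PBS pH 7.4; compounds, 1 h at room temperature in dark. Fluorescence Ex/Em 525/598 nm, normalised to Acetyl-MSTI and MSTI, fitted to 4-parameter Hill.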

[2] = system: Nanoluciferase (engineered Oplophorus gracilirostris luciferase); experiment: Primary Nanoluciferase (NLuc) qHTS assay for identification of artifact compounds. (AID 1845222);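 also: NLuc secreted into diluted conditioned medium of S16 cells; 0% = DMSO and -100% = no enzyme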
In short: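 qHTS format, against NLuc in S16 cell-conditioned medium. Nano-Glo substrate 1:100 was added after 15 min at room temperature. Luminescence was taken after a further 5 min.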

[3] = qHTS drug screen for cell cycle checkpoint inhibitors in PARPi-resistant BRCA-mutant ovarian cancer cell lines. (AID 1963452; calls by dose curve); settings: PEO1/OlaR viability, CellTiter-Glo luminescence, 96 h, stronger effect = lower value
In short: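 PEO1, PEO4 and PEO1/OlaR ovarian cancer cells, 600 per well, exposed 96 h at 37C to a dilution series. Viability read by CellTiter-Glo luminescence, normalized to DMSO and empty wells; activity summarized as Z-AUC.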

[4] = qHTS profiling for inhibitors of Plasmodium falciparum proliferation (AID 504749); also: nearly all actives have a fitted effect of over 60% in size; also: potency is read from the fitted curve at half-maximal effect;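 as to activity, negative = inhibition: 0% = DMSO vehicle and full inhibition = artemisinin control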; settings: P. falciparum in erythrocytes, SYBR Green DNA, 72 h
In short: (§1)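 P. falciparum-infected erythrocytes (0.3% parasitemia, 2.5% hematocrit) incubated with compound 72 h at 37 C, 5% CO2. Parasite DNA detected by SYBR Green after lysis, overnight at room temperature; normalised to 0.29 uM artemisinin and DMSO.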

3D7 = experiment: as above; settings: P. falciparum in erythrocytes, SYBR Green DNA, 72 h; series mostly up to 28.7 µM
In short: as §1

7G8 = experiment: as above; settings: P. falciparum in erythrocytes, SYBR Green DNA, 72 h; series mostly up to 28.7 µM
In short: as §1

AA1029 = experiment: as above; settings: P. falciparum in erythrocytes, SYBR Green DNA, 72 h; series mostly up to 28.7 µM
In short: as §1

AS120 = experiment: as above; settings: P. falciparum in erythrocytes, SYBR Green DNA, 72 h; series mostly up to 28.7 µM
In short: as §1

ATS189 = experiment: as above; settings: P. falciparum in erythrocytes, SYBR Green DNA, 72 h; series mostly up to 28.7 µM
In short: as §1

[5] = biological target: Cytochrome P450 3A4 (Homo sapiens) (UniProt P08684); experiment: qHTS for inhibitors of CYP3A4 against the NCATS DSHEA and TCM libraries (AID 1919971);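 also: % is scaled to controls: 0 for no effect and ±100 for the full control effect; inhibition lowers luminescence from luciferin made by CYP3A4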
Chain of Cytochrome P450 3A4 (Homo sapiens) (P08684 whole entry, looked up, canonical isoform): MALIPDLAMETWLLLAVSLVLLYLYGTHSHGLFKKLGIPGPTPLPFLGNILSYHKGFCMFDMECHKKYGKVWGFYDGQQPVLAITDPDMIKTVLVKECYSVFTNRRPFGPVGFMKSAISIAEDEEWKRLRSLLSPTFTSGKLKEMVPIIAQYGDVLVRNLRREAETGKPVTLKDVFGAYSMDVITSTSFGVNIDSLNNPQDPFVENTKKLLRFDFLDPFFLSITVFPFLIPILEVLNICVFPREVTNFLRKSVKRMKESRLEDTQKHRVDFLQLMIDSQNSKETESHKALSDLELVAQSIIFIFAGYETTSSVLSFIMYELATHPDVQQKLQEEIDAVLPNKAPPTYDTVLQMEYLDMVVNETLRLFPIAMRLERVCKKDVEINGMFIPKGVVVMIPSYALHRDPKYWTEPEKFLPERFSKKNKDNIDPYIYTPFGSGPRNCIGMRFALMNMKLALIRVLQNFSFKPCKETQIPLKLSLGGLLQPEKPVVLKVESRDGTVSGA
In short: (§2)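 Read-out is luminescence after P450-Glo detection (30 min, RT). Before that: 15 min compound–enzyme preincubation, then 30-45 min reaction with 1x NADPH regeneration solution, substrate concentration isoform-specific.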

[6] = biological target: Cytochrome P450 2D6 (Homo sapiens) (UniProt P10635); experiment: qHTS for inhibitors of CYP2D6 against the NCATS DSHEA and TCM libraries (AID 1919972); also: % is scaled to controls: 0 for no effect and ±100 for the full control effect
Chain of Cytochrome P450 2D6 (Homo sapiens) (P10635 whole entry, looked up): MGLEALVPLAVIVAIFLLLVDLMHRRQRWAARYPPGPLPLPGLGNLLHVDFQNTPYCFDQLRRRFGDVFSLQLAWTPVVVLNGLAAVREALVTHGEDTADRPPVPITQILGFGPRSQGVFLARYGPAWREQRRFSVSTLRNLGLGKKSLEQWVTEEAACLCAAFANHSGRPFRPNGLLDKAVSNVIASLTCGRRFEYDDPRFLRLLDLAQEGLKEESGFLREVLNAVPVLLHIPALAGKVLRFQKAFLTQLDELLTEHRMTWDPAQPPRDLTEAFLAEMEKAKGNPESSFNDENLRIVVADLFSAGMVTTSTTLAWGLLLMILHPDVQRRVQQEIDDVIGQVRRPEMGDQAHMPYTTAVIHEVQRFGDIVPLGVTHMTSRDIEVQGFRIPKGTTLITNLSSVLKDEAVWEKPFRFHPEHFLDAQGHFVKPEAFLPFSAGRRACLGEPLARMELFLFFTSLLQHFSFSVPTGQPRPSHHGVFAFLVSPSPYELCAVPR
In short: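 Luminescent P450-Glo read-out of CYP2D6 turnover of a luciferin substrate after NADPH-driven reaction of 30-45 min at room temperature. Compounds were first preincubated 15 min with enzyme at titrated concentrations; quinidine was the intraplate control.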

[7] = biological target: Cytochrome P450 2C9 (Homo sapiens) (UniProt P11712); experiment: qHTS for inhibitors of CYP2C9 against the NCATS DSHEA and TCM libraries (AID 1919973);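 also: luminogenic pro-luciferin CYP2C9 substrate turned into luciferin with NADPH regeneration; % is scaled to controls: 0 for no effect and ±100 for the full control effect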
Chain of Cytochrome P450 2C9 (Homo sapiens) (P11712 whole entry, looked up): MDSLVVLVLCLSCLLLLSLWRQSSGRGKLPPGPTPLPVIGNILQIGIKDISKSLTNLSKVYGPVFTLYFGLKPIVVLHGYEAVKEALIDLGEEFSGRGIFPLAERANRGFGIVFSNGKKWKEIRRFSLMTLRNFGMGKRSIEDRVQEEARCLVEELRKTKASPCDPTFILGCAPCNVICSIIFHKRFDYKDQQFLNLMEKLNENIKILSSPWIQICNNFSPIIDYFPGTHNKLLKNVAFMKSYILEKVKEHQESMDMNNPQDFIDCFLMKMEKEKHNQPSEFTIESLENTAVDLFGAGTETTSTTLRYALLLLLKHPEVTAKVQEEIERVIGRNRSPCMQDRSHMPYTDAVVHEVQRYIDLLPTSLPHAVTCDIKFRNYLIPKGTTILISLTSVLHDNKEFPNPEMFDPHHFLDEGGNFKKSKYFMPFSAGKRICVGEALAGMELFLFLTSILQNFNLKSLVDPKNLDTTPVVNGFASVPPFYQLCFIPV
In short: as §2

[8] = biological target: Cytochrome P450 2C19 (Homo sapiens) (UniProt P33261); experiment: qHTS for inhibitors of CYP2C19 against the NCATS DSHEA and TCM libraries (AID 1919974);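 also: luminescence from luciferin released by CYP2C19 oxidation of a pro-luciferin substrate; % is scaled to controls: 0 for no effect and ±100 for the full control effect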
Chain of Cytochrome P450 2C19 (Homo sapiens) (P33261 whole entry, looked up): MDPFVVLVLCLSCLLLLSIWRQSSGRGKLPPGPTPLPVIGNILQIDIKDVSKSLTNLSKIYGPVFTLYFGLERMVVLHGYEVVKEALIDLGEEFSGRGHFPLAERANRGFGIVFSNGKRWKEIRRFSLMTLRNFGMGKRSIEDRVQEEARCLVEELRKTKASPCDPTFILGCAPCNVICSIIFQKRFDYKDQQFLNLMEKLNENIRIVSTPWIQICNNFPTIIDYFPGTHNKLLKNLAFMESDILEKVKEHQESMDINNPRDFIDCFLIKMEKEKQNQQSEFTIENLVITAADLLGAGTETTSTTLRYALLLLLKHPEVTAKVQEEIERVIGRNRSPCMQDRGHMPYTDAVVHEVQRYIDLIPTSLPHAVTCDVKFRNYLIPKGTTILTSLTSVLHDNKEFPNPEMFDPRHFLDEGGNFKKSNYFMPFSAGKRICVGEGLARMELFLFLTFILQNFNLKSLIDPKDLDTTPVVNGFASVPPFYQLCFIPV
In short: as §2

[9] = KB-3-1 P-gp reporter qHTS against the NCATS DSHEA and TCM libraries (AID 1919975); also: 0% is about no effect
In short: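 KB-3-1 parental line, 1536-well qHTS: cells seeded, ~4 h attachment, pintool compound addition, ~72 h at 37C, then CellTiter-Glo, 30 min RT, luminescence. Concentration-response format.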

[10] = biological target: Cytochrome P450 1A2 (Homo sapiens) (UniProt P05177); experiment: qHTS for inhibitors of CYPIA2 against the NCATS DSHEA and TCM libraries (AID 1919976);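 also: light from luciferin formed by CYP1A2 from a pro-luciferin substrate; % is scaled to controls: 0 for no effect and ±100 for the full control effect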
Chain of Cytochrome P450 1A2 (Homo sapiens) (P05177 whole entry, looked up): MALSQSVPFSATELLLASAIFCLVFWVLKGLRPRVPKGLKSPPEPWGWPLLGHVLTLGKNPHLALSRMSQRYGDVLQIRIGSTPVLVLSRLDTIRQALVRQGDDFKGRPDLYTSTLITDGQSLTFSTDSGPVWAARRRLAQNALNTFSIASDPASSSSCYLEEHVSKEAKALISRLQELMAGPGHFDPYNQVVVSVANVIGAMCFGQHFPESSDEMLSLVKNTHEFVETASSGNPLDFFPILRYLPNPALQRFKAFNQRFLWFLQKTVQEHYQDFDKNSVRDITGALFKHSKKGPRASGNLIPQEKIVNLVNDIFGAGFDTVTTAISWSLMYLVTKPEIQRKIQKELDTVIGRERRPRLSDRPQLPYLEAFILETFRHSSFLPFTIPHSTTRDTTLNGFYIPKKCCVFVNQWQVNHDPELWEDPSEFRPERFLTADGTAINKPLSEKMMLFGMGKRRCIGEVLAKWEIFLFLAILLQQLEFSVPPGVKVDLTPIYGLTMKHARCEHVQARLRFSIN
In short: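 CYP1A2 + luciferin substrate, 100 mM KPO4-type buffer; cmpd 15 min RT; 1x NADPH regen, 30-45 min RT dark; detection reagent 30 min RT; luminescence. Minus-enzyme wells as background; furafylline intraplate control.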

[11] = qHTS Counterscreen for compound interference against the NCATS DSHEA and TCM libraries (AID 1919978); settings: firefly luciferase detection reagent interference, luminescence;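 also: compounds preincubated with 1 µM D-luciferin or buffer before detection reagent; % of control where 0% means no effect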
In short: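 Compounds, titrated from 19.5 nM to 39.8 uM final, were pinned onto 1 uM D-luciferin or plain 100 mM potassium phosphate. After 15 min at room temperature, luciferin detection reagent was added for 30 min before the luminescence read.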

[12] = Dual reporter qHTS for agonist of Pregnane X Receptor (hPXR) against the NCATS DSHEA and TCM libraries: Fluorescence readout (AID 1920058); also: 0% is about no effect
In short: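 HepG2 hPXR-Luc, 2000 cells/well, 5 h attach; cpds ~24 h, 37 °C/5% CO2; CellTiter-Fluor 1 h; fluor. Ex/Em 405/540 nm = viability.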

[13] = biological target: Nuclear receptor subfamily 1 group I member 2 (Homo sapiens) (UniProt O75469); experiment: Dual reporter qHTS for agonist of Pregnane X Receptor (hPXR) against the NCATS DSHEA and TCM libraries: Luminescence readout (AID 1920059); also: 0% is about no effect
Chain of Nuclear receptor subfamily 1 group I member 2 (Homo sapiens) (O75469 whole entry, looked up): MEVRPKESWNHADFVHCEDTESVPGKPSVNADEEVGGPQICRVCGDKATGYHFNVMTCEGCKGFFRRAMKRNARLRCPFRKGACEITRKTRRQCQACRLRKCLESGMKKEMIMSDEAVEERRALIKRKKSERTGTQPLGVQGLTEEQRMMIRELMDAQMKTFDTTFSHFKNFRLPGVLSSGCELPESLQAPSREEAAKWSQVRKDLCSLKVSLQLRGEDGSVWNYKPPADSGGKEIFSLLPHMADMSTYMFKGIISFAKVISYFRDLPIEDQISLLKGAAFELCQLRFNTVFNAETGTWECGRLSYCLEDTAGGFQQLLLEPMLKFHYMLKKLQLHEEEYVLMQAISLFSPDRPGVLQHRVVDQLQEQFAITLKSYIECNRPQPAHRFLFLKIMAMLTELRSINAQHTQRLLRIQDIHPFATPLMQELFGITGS
In short: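 hPXR-Luc HepG2 cells, 2000/well in 5% charcoal-stripped FBS medium, attached 5 h, then exposed 24 h at 37C to compounds. Viability by CellTiter-Fluor, then luciferase luminescence with ONE-Glo.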

[14] = biological target: Nuclear receptor subfamily 1 group I member 2 (Homo sapiens) (UniProt O75469); experiment: Dual reporter qHTS for antagonist of Pregnane X Receptor (hPXR) against the NCATS DSHEA and TCM libraries: Luminescence Readout (AID 1920060);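 also: HepG2 cells carrying hPXR luciferase reporter stimulated with rifampicin at 2 µM; 0% is about no effect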
In short: (§3)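 hPXR-Luc HepG2 cells exposed 24 h at 37 C to compounds with 2 uM rifampicin in antagonist mode; luciferase luminescence measured by ONE-Glo, with CellTiter-Fluor viability read beforehand.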

[15] = Dual reporter qHTS for antagonist of Pregnane X Receptor (hPXR) against the NCATS DSHEA and TCM libraries: Fluorescence Readout (AID 1920061); also: 0% is about no effect
In short: as §3

[16] = measured here: PEO1 parental Z-AUC
[17] = at 28.7 µM (top of the series), parasite line A
[18] = at 28.7 µM (top of the series), parasite line B

CCN(CC)CCCC(C)Nc1c2ccc(Cl)cc2nc2ccc(OC)cc12 (configuration not stated)
inactive: Potency [1] | outcome [2] | Z-AUC [3] -0.243
-1.15: Z-AUC [3, 16]
-1.09: Z-AUC ([3]; measured here: PEO4 Z-AUC)

CS(=O)(=O)c1ccc([C@@H](O)[C@@H](CF)NC(=O)C(Cl)Cl)cc1
inactive: Potency [1] | outcome [2]

Cn1c(=O)c2c(ncn2CC2OCCO2)n(C)c1=O
0.00528: Z-AUC ([3]; measured here: PEO4 Z-AUC)
-0.316: Z-AUC [3, 16]
inactive: Potency [1] | outcome [2] | Z-AUC [3] -0.883 | activity, negative = inhibition [4, 17] -11.9% | activity, negative = inhibition [4, 18] -9.38% | Potency (3D7) | Potency (7G8) | Potency (AA1029) | Potency (AS120) | Potency (ATS189)

C[C@@H]1CN(c2c(F)c(F)c3c(=O)c(C(=O)O)cn(C4CC4)c3c2F)C[C@H](C)N1
inactive: activity change, negative = thiol reactive [1] -0.316% [at 11.5 µM] | activity, negative = inhibition [2] 4.03% [at 11.6 µM] | activity, negative = inhibition [4, 17] 9.49% | activity, negative = inhibition [4, 18] 3.41% | Potency (3D7) | Potency (7G8) | Potency (AA1029) | Potency (AS120) | Potency (ATS189)

Nc1ccc(S(=O)(=O)Nc2nccs2)cc1
inactive: Potency [1] | outcome [2] | activity, negative = inhibition [4, 17] 1.04% | activity, negative = inhibition [4, 18] -2.23% | Potency (3D7) | Potency (7G8) | Potency (AA1029) | Potency (AS120) | Potency (ATS189)

CCCCN1CCCC[C@H]1C(=O)Nc1c(C)cccc1C
inactive: Potency [1] | outcome [2] | activity, negative = inhibition [4, 17] 5.7% | activity, negative = inhibition [4, 18] 17.3% | Potency (3D7) | Potency (7G8) | Potency (AA1029) | Potency (AS120)

CC/C=C(\C(=O)N[C@@H]1C(=O)N2C(C(=O)OCOC(=O)C(C)(C)C)=C(COC(N)=O)CS[C@H]12)c1csc(N)n1
inactive: Potency [1] | outcome [2]

CCCCOc1cc(C(=O)OCCN(CC)CC)ccc1N
inactive: Potency [1] | outcome [2] | activity, negative = inhibition ([4]; at 12.8 µM (top of the series), parasite line A) 8.11% | activity, negative = inhibition ([4]; at 12.8 µM (top of the series), parasite line B) 4.89% | Potency (3D7) | Potency (7G8) | Potency (AA1029) | Potency (AS120) | Potency (ATS189)

C[C@]12CC[C@@H]3c4ccc(O)cc4CC[C@H]3[C@@H]1CC[C@@H]2OC(=O)CCC1CCCC1
inactive: Potency [1] | outcome [2]

O=C(CCCN1CCN(c2ccccn2)CC1)c1ccc(F)cc1
inactive: Potency [1] | outcome [2] | activity, negative = inhibition [4, 17] -3.57% | activity, negative = inhibition [4, 18] 15.4% | Potency (3D7) | Potency (7G8) | Potency (AA1029) | Potency (AS120) | Potency (ATS189)

CCN(CC)CCNC(=O)c1cc(Cl)c(N)cc1OC
inactive: Potency [1] | outcome [2] | activity, negative = inhibition [4, 17] 11.7% | activity, negative = inhibition [4, 18] -3.16% | Potency (3D7) | Potency (7G8) | Potency (AA1029) | Potency (AS120) | Potency (ATS189)

CN1CCC[C@@H]1Cc1c[nH]c2ccc(CCS(=O)(=O)c3ccccc3)cc12
inactive: Potency [1] | outcome [2] | activity, negative = inhibition [4, 17] -0.0666% | activity, negative = inhibition [4, 18] -10.1% | Potency (3D7)
active: Potency (7G8) 6.31 µM

COc1cc(C(=O)N2CCOCC2)cc(OC)c1OC
inactive: activity, negative = inhibition [4, 17] 13.6% and -1.06% | activity, negative = inhibition [4, 18] 0.0617% and 7.6% | Potency (3D7) | Potency (7G8) | Potency (AA1029) | Potency (AS120) | Potency (ATS189)

CNCCC(Oc1ccc(C(F)(F)F)cc1)c1ccccc1 (configuration not stated)
active: Potency (7G8) 11.2 µM
inactive: activity, negative = inhibition [4, 17] -5.44% | activity, negative = inhibition [4, 18] -9.25% | Potency (3D7)

CCN(CC)CCNC(=O)c1c(C)[nH]c(/C=C2\C(=O)Nc3ccc(F)cc32)c1C
-0.0779: Z-AUC ([3]; measured here: PEO4 Z-AUC)
-0.162: Z-AUC [3, 16]
inactive: Z-AUC [3] -0.535
active: Potency ([4]; parasite line A) 6.31 µM | Potency ([4]; parasite line B) 8.91 µM | Potency (3D7) 8.91 µM | Potency (7G8) 3.98 µM | Potency (AA1029) 8.91 µM | Potency (AS120) 7.08 µM | Potency (ATS189) 8.91 µM

O=c1cc(CO)occ1O
inactive: activity, negative = inhibition [4, 17] 1.47% | activity, negative = inhibition [4, 18] -0.837% | Potency (3D7) | Potency (7G8) | Potency (AA1029) | Potency (AS120) | Potency (ATS189)

C[C@H]1O[C@@H](n2cc(F)c(=O)[nH]c2=O)[C@H](O)[C@@H]1O
1.52: Z-AUC ([3]; measured here: PEO4 Z-AUC)
1.13: Z-AUC [3, 16]
inactive: Z-AUC [3] 0.97 | activity, negative = inhibition [4, 17] 3.03% | activity, negative = inhibition [4, 18] 4.84% | Potency (3D7) | Potency (7G8) | Potency (AA1029) | Potency (AS120) | Potency (ATS189)

Cc1c(O)cccc1C(=O)N[C@@H](CSc1ccccc1)[C@H](O)CN1C[C@H]2CCCC[C@H]2C[C@H]1C(=O)NC(C)(C)C
active: Potency ([4]; parasite line B) 7.94 µM | Potency (3D7) 12.6 µM | Potency (AS120) 10 µM
inactive: Z-AUC [3] -0.819
-0.979: Z-AUC [3, 16]
-1.07: Z-AUC ([3]; measured here: PEO4 Z-AUC)

NC(=O)c1ncn([C@@H]2O[C@H](CO)[C@@H](O)[C@H]2O)n1
inactive: Z-AUC [3] -0.199
-0.186: Z-AUC [3, 16]
-0.149: Z-AUC ([3]; measured here: PEO4 Z-AUC)

Nc1ncnc2c1ncn2[C@@H]1O[C@H](CO)[C@@H](O)[C@H]1O
inactive: Z-AUC [3] 0.682 | activity, negative = inhibition [4, 17] 7.65% | activity, negative = inhibition [4, 18] 2.17% | Potency (3D7) | Potency (7G8) | Potency (AA1029) | Potency (AS120) | Potency (ATS189)
1.16: Z-AUC ([3]; measured here: PEO4 Z-AUC)
0.71: Z-AUC [3, 16]

CC12CCC(CC1)C(C)(C)O2
inactive: outcome [5] | outcome [6] | outcome [7] | outcome [8] | outcome [9] | outcome [10] | max response [11] -1.5% | outcome [12] | outcome [13] | outcome [14] | outcome [15] | activity, negative = inhibition [4, 17] 9.21% | activity, negative = inhibition [4, 18] -14.4% | Potency (3D7) | Potency (7G8) | Potency (AA1029) | Potency (AS120) | Potency (ATS189)
